Screens (PubChem BioAssay)
KB-3-1 cytotox – qHTS assay for MDR1-selective chemotherapeutics: Primary screen using the parental adenocarcinoma cell KB-3-1; KB-3-1 viability, CellTiter-Glo ATP luminescence, 72 h; 400,000 compounds, 1.4% hits; Potency, µM (top dose mostly 46.1 µM), most hits filed as cytotoxic; further: on the % scale 0 is the no-effect control and ±100 the full control effect; nearly all actives have a fitted effect of over 60% in size
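Parental KB-3-1 adenocarcinoma cells in phenol-red-free DMEM with 10% FBS were pin-treated with compounds at several concentrations, incubated 72 h at 37 °C, and viability read by CellTiter-Glo luminescence; concentration-effect curves were fitted after normalization.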
SW480 rerep – A quantitative high throughput screen for small molecules that induce DNA re-replication in SW480 colon adenocarcinoma cells | SW480 DNA re-replication, Hoechst DNA content imaging, 48 h | Potency, µM (highest dose often 46.1 µM), for inactives: at the top dose re-replication activation, usual class: activators | 340,000 compounds, 1.8% hits | AID 624297, 2012; further: % of control where 0% means no effect; nearly all actives have a fitted effect of over 55% in size
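Quantitative HTS format with DMSO vehicle controls; 48 hr drug incubation at 37 C, then 40 min Hoechst staining and scanning imager measurement at 405 nm excitation.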
MCF10A rerep – A quantitative high throughput screen for small molecules that induce DNA re-replication in MCF 10a normal breast cells; Potency, µM (series often up to 46.1 µM), without a hit: top-dose activity, positive = re-replication, most hits filed as activators; MCF 10A DNA re-replication, Hoechst nuclear intensity, 48 h; 350,000 compounds, 2.9% hits; further: % of control where 0% means no effect; nearly all actives have a fitted effect of over 50% in size
HT1080-NT tox – qHTS for induction of synthetic lethality in tumor cells producing 2HG: qHTS for the HT-1080-NT fibrosarcoma cell line. HT-1080-NT fibrosarcoma viability, CellTiter-Glo ATP luminescence, 48 h. Potency, µM (titrated, usually from 46.1 µM), without a hit: at the highest dose activity, negative = less viability, hits mostly cytotoxic. 360,000 compounds, 1.6% hits. AID 686970, 2013;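 further: NT is the 2HG producing partner of a matched IDH1 knockdown line; 0% = DMSO-treated cells and -100% = media-only wells without cells; nearly all actives have a fitted effect of over 55% in size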
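Fibrosarcoma NT cells, 750 per well in 5% FBS RPMI, were exposed to compound for 48 hours. Viability: CellTiter-Glo luminescence.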
KB-V1 MDR tox – qHTS assay for MDR1-selective chemotherapeutics: Primary screen using the drug-selected MDR subline cells KB-V1 | KB-V1 MDR cells viability, CellTiter-Glo, 72 h | Potency, µM (series often up to 46.1 µM), actives largely listed as cytotoxic | 400,000 compounds, 3.4% hits | AID 1347076, 2019; further: on the % scale 0 is the no-effect control and ±100 the full control effect; nearly all actives have a fitted effect of over 60% in size
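Following 72 h at 37 degrees C with compound, KB-V1 cell viability was read by CellTiter-Glo luminescence, medium being phenol-red-free DMEM plus 10% FBS; concentration-response parameters came from normalized, curve-fitted qHTS data.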
HT1080 IDH1KD tx – qHTS for induction of synthetic lethality in tumor cells producing 2HG: qHTS for the HT-1080-IDH1KD cell line; AID 686971, 2013; HT-1080 IDH1 knockdown viability, ATP luminescence, 48 h; 360,000 compounds, 2% hits; Potency, µM (top dose mostly 46.1 µM), for the others: at the top dose activity, negative = toxicity, actives largely listed as cytotoxic;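 further: 0% = DMSO wells and -100% = cell-free medium wells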
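IDH1KD HT-1080 cells, 750/well, RPMI + 5% FBS; compound pinned after 2 h settling; 48 h, 37 °C; CellTiter-Glo luminescence; % activity normalised to DMSO and no-cell wells; curves fitted, classed by r2 and efficacy.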
The depositor's hits bear a star; i = inactive; ? = inconclusive; · = no result shown; [ ] = another dose, or the depositor's remark. This is a sample that favours compounds with a hit; in the whole collection about 7.9% have one here. The call rests on the fitted dose curve; in most records, active means well fitted curve in the direction sought with a large enough effect; inconclusive means small, poorly fitted or top-dose-only effect, or another doubt; inactive means no such curve, though single readings can be large; an effect the other way counts as inactive or inconclusive. Potency means the concentration at half of the fitted maximal effect.

SMILES	KB-3-1 cytotox	SW480 rerep	MCF10A rerep	HT1080-NT tox	KB-V1 MDR tox	HT1080 IDH1KD tx
COc1cc(/C=C(/C(=O)O)c2ccc(-c3ccccc3)cc2)cc(OC)c1OC	?	21µM*	15µM*	?	?	9.2µM*
CCn1c(SCC(=O)Nc2nnc(C)s2)nc2c(c1=O)SC(C)C2 (stereo unspecified)	i	0%	2%	3%	i	0%
N#CCCN(CCC#N)S(=O)(=O)c1ccc(C(=O)Nc2nc(-c3ccccc3)c(C(=O)c3ccccc3)s2)cc1	i	-14%	?	0%	i	6%
O=C(NC(c1ccc(F)cc1)c1ccc2ccccc2n1)C1CCN(Cc2cccc(C(F)(F)F)c2)CC1 (stereo unspecified)	?	·	·	6.5µM*	?	5.8µM*
O=c1c(-c2nc3ccccc3s2)cccn1Cc1ccc(Cl)c(Cl)c1	i	1.2µM*	?	-2%	i	-13%
O=C(NCCc1ccc(Cl)cc1)C1CCC(CNc2nc(=S)[nH]c3ccccc23)CC1 (stereo unspecified)	?	12%	3%	-10%	?	3%
COc1cccc(NS(=O)(=O)c2ccc3[nH]cc(C(=O)NCCC(C)C)c(=O)c3c2)c1	?	-4%	17%	12µM*	i	?
Oc1ccc(Br)cc1-c1cc(-c2ccccc2Cl)[nH]n1	?	5.2µM*	25%	?	?	-17%
CCN(CC)c1ccc(NC(=O)COc2ccccc2C#N)cc1S(=O)(=O)Nc1ccc(OC)cc1	i	?	?	1%	3.7µM*	11%
CCN=C(NS(=O)(=O)c1ccc(Br)cc1)c1ccc(Cl)cc1	i	-73%	1.8µM*	-5%	?	1%
CCOC(=O)c1c(C)[nH]c(C(=O)COC(=O)C2CC(=O)N(Cc3ccccc3)C2)c1C (stereo unspecified)	i	-16%	-1%	10%	3.3µM*	10%
S=C(Nc1ccc(Nc2ccccc2)cc1)NC1CCCCCC1	?	21µM*	13%	?	?	?
CCOC(=O)C1=C(O)c2ccccc2C(=O)/C1=C\c1ccc(C)cc1	?	?	21µM*	?	?	18µM*
NC(=O)C1CCN(CCS(=O)(=O)c2ccc(Cl)cc2)CC1	i	18µM*	?	-1%	i	-9%
CCC(=O)c1ccc(OC(=O)C2CCN(C3=NS(=O)(=O)c4ccccc43)CC2)cc1	i	-10%	5%	-3%	?	-1%
COc1ccc(NC(=O)CSc2nc3ccc(OC)cc3[nH]2)cc1	i	-7%	-3%	0%	i	0%
COC(=O)C1=CN(Cc2ccccc2)C=C(C(=O)OC)C1c1cc(F)ccc1F	i	?	21µM*	-16%	i	-22%
COC(=O)c1ccc(C(NC(=O)OCc2ccccc2)/C(F)=C/[C@@H](C)C(=O)NCc2ccc(OC)c(OC)c2)cc1 (stereo partly specified)	?	16µM*	?	?	i	?
COc1ccccc1NC(=O)c1ccc(CN(c2cc(Cl)ccc2C)S(=O)(=O)c2ccccc2)cc1	i	-8%	-4%	-2%	i	-1%
C/C(=N\NC(=O)c1cccc(F)c1)c1ccc(Br)s1	i	9.2µM*	?	11µM*	?	5.6µM*
C=CCNC(=S)N1CCN(c2ncc(C(F)(F)F)cc2Cl)CC1	i	-2%	25%	-9%	i	-11%
O=S1(=O)N=C(Oc2ccccc2-c2ccccc2)c2ccccc21	i	·	·	·	?	·
S=C(Nc1ccc(Cl)cc1)NC1CCCCC1	i	-46%	-2%	-29%	i	?
COc1ccc(C2CC(c3cccc(F)c3)=NN2c2ccc(S(N)(=O)=O)cc2)cc1 (stereo unspecified)	?	2.3µM*	2.1µM*	-11%	i	-15%
O=C(N=C1SC2CS(=O)(=O)CC2N1c1ccc(F)cc1F)C1CC1 (stereo unspecified)	i	12%	-4%	-3%	?	-1%
SMILES	KB-3-1 cytotox	SW480 rerep	MCF10A rerep	HT1080-NT tox	KB-V1 MDR tox	HT1080 IDH1KD tx
CN(C)c1nc(N/N=C/c2ccccc2O)nc(Nc2ccc(F)cc2)n1	?	5.8µM*	10µM*	?	?	13µM*
Cc1cc(C)c2c(n1)SCCN2C(=O)Nc1ccc(C(=O)Nc2ccc(C(C)C)cc2)cc1	i	·	·	·	i	·
N#Cc1ccc(-c2cccs2)nc1SCc1cccnc1	?	0.73µM*	0.41µM*	?	?	?
Cc1c(C(=O)Nc2cccc(Cl)c2)c2ccccn2c1CCc1ccncc1	i	?	7.3µM*	-19%	?	?
Cn1nc(C(=O)Nc2cccc(C(F)(F)F)c2)c2ccccc2c1=O	i	-3%	1%	13%	8.2µM*	1%
CCn1c(Cc2ccc(OC)cc2)nnc1SCC(=O)Nc1cccc(C(=O)OC)c1	i	-6%	12%	1%	5.2µM*	4%
CC(C)c1ccc(NC(=S)NN(c2ccccc2)c2ccccc2)cc1	i	?	?	-11%	21µM*	-9%
Cc1cc(C)n(-c2nc(NCC3CCCO3)c3c4c(sc3n2)COC(C)(C)C4)n1 (stereo unspecified)	16µM*	17%	?	0%	?	-8%
CCCSc1ncc(Cl)c(C(=O)Nc2sc3c(c2C(=O)NCCCOC)CCCC3)n1	?	·	·	·	i	·
COc1cccc(C(=O)c2sc(NC(C)C)nc2N)c1	16µM*	?	5.8µM*	-24%	?	?
CN(Cc1ccccc1)/C(=N/O)c1cccc(Cl)c1	i	-1%	24%	1%	i	2%
N#C/C(=C\c1ccc(Cl)cc1)c1nc(-c2cc3c(ccc4ccccc43)oc2=O)cs1	i	·	·	·	?	·
CC(C)(C)c1nnc(NC(=O)c2cc(-c3ccccc3)nc3ccccc23)s1	i	-1%	20%	-21%	i	-20%
O=C1Nc2ccccc2/C1=C/c1cnc(-c2ccccc2)[nH]1	i	-22%	-3%	?	i	?
CCOc1ccc(-c2nnn(CC(=O)c3cc(OC)ccc3OC)n2)cc1	15µM*	6%	?	20%	5.2µM*	3%
CC(=O)Nc1cc(-c2cccc(C(=O)NCCO)c2)cn2c(-c3cccc(C(F)(F)F)c3)cnc12	i	·	·	23µM*	i	?
